Measurements taken from PubChem BioAssay (NCI).
About 83,000 compounds went through this panel and 20% of them were active in at least one assay; those are over-represented in the sample as a whole.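 For each line, cells grew in 96-well plates with the test compound present at a single concentration for 48 hours.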 The source made the active and inactive calls. The calls were made as follows: active = growth percent below 10; inactive = the rest.

Tested on: HCT-116 colon
Experiment: NCI-60 one-dose screen, 48 h (100 = growth as untreated, 0 = no growth, -100 = all killed)
Settings: 10 µM

| Structure (SMILES) | growth |
| --- | --- |
| O=C(Nc1cccc(C(F)(F)F)c1)c1cncc(C#Cc2cnc3cccnn23)c1 | 15.4% (inactive) |
| CCOc1ccc(/C=N/NC(=O)Cn2nc(Cc3ccccc3)c3onc(C)c3c2=O)cc1 | 10.3% (inactive) |
| COc1cc(/C=C/C(=O)c2ccc(C(F)(F)F)cc2)ccc1Oc1nc(Nc2ccc(F)cc2)nc(N(C)C)n1 | 7.06% (active) |
| CC(=O)c1cc(C(=O)N2c3ccccc3Sc3ccccc32)n2ccc(C)cc12 | 7.08% (active) |
| CC1(C)CC[C@]2(C(=O)N3CCOCC3)CC[C@]3(C)C(=CC[C@@H]4[C@@]5(C)CC[C@H](NCO)C(C)(C)[C@@H]5CC[C@]43C)[C@H]2C1 | -88.9% (active) |
| COC[C@@H](CC(C)C)N=C1NC(=O)/C(=C/c2ccc3ncsc3c2)N1 | 19.2% (inactive) |
| CN1CCN(Cc2ccc(C(=O)Nc3cccc(Nc4ccc5c(O)cccc5n4)c3)cc2C(F)(F)F)CC1 | -43.9% (active) |
| O=C(Nc1nc2ccc([N+](=O)[O-])cc2s1)Nc1ccccc1I | -18.8% (active) |
| CN1CCCN(Cc2ccc(C(=O)Nc3cccc(Nc4ccc5cc(O)ccc5n4)c3)cc2C(F)(F)F)CC1 | 3.55% (active) |
| COc1ccc(N2N=C(c3ccc4c(c3)OCCO4)CC2c2cccc(NC(=O)CCCNS(=O)(=O)c3ccc(F)cc3)c2)cc1 (stereo not drawn) | 73.3% (inactive) |
| CC(=O)Nc1ccc(-n2cnc3cc(-c4ccc(O)cc4)ccc32)cc1F | 13.9% (inactive) |
| O=C1NC(=NC2CCCCCC2)N/C1=C\c1ccc2ncoc2c1 | 23.5% (inactive) |
| COC1=C[C@@]23CCC(=O)N2CCc2cc4c(cc2[C@H]3[C@H]1OC(=O)C(C)(C)O)OCO4 | 101% (inactive) |
